Hit rate of the full screen: of about 31,000 sequences, about 1,400 (4.5%) were called active.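 The calls were made as follows: active = median seed-adjusted z-score above 1 or below -1; inactive = the rest.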 Only a selection was taken, and actives are over-represented in it overall.
Test: Novel Modifiers of Survival Motor Neuron (SMN) Protein: Gene Identification via Genome-wide siRNA Screen;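 also: luminescence tracks full-length SMN protein made from the SMN2 reporter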
Conditions: HEK293T SMN2-luciferase reporter, siRNA knockdown, 72 h; actives lie on both sides
Outline: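 HEK293T cells stably carrying an SMN2 promoter/splicing cassette–luciferase reporter were reverse-transfected with 1 pmol siRNA per well (druggable-genome library, 3 siRNAs per gene) and grown 72 h at 37 °C. Luminescence, normalized to negative-control siRNA and log10-transformed, was scored as MAD.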
With AGAGAGCUCCGAACCUUCUTT against ICAM5 the median seed-adjusted z-score was -1 (active). In the case of GAGUGUGACUGGUAAAGUUTT against SMNDC1, the median seed-adjusted z-score is reported as -1.54 (active). In the case of GGUCUGCACUCAUCACUAUTT against MGAT4A, the median seed-adjusted z-score is reported as 0.134 (inactive). In the case of CCUCAGUUGGAGUUUCUAATT against TBCEL, the median seed-adjusted z-score is reported as 0.567 (inactive). With AGGUAGAAGAAAUGCAAUATT against PKIA the median seed-adjusted z-score was 0.533 (inactive). With GAAUAGAGAUCAAAUUCCATT against CD163 the median seed-adjusted z-score was 0.021 (inactive). For GAUCCACCUUAUACUCAUATT against EPS8, the median seed-adjusted z-score was 0 (inactive). With GAAACACGUCAGUCCUAAUTT against LHX8 the median seed-adjusted z-score was 0 (inactive). For AAAGCGCAAUUGGUGGUAATT against DYNLT1, the median seed-adjusted z-score was 0.764 (inactive). In the case of GGAUCGCUGUCUCUAACUUTT against RRM1, the median seed-adjusted z-score is reported as -5.51 (active). For GGUUCCGAAUCUAUUCCAATT against PLTP, the median seed-adjusted z-score was 1.09 (active). In the case of CGCAAUAACUGUUUGGUAUTT against EGLN1, the median seed-adjusted z-score is reported as 2.05 (active). For GCCUGUUUCAAGACACUGATT against CRNN, the median seed-adjusted z-score was -0.0758 (inactive). In the case of GAAGAUUGCUCAGCGAUUATT against PRPF3, the median seed-adjusted z-score is reported as -0.289 (inactive). In the case of GAGUCAAAUUUGUGAAGAATT against GLO1, the median seed-adjusted z-score is reported as -0.0827 (inactive). With CGACCUUCAAAGUUAACAATT against CLIP1 the median seed-adjusted z-score was 0.853 (inactive). For GGACUCUUCUUUAGCUUUATT against TSPAN31, the median seed-adjusted z-score was -1.13 (active). For GAACUUAUAAGUGCAGCAATT against ZNF547, the median seed-adjusted z-score was 0.099 (inactive). For AGUUCACCCUCGUACUCUATT against FURIN, the median seed-adjusted z-score was 0.0975 (inactive). In the case of GCCUACCCAUUUGUGAACATT against PEX12, the median seed-adjusted z-score is reported as -0.129 (inactive). In the case of GCGAUUGCUUUGAUGGGUATT against LTBP1, the median seed-adjusted z-score is reported as 0.143 (inactive). In the case of GAAUCUCUGUAGCCGAUGATT against CPA1, the median seed-adjusted z-score is reported as -0.187 (inactive). For GCAUGCCCAUGAACAAAAATT against B3GNT1, the median seed-adjusted z-score was 0.0931 (inactive). In the case of AGAUGUGACUGGCUGGUCATT against LCN12, the median seed-adjusted z-score is reported as 0.124 (inactive). For CAACUGCUAGCUGAACGAATT against ITIH2, the median seed-adjusted z-score was 0.262 (inactive). With CAAUCACUGUGGAAUAUCATT against INPPL1 the median seed-adjusted z-score was 0.199 (inactive). In the case of CCAAUCUGGUGACGAUUUATT against SP110, the median seed-adjusted z-score is reported as -0.788 (inactive). With ACAGGCCUGUGAAACCCUATT against PEX5 the median seed-adjusted z-score was -0.0414 (inactive). In the case of CAUGAUAUCUGGACCCAAATT against SSX3, the median seed-adjusted z-score is reported as 0 (inactive). With ACAAGAUGUAUCACCUAUATT against ZNF226 the median seed-adjusted z-score was 0.437 (inactive). With GGAUUAAAGAGAAGAUCUATT against ERH the median seed-adjusted z-score was -1.25 (active). With CCAUCGGCAUCACCUUCUATT against SLC35C2 the median seed-adjusted z-score was -0.483 (inactive). With CAUCCUGUAUAAGUACUAUTT against RNF216 the median seed-adjusted z-score was -0.246 (inactive). In the case of GCAUCUUUCUGAGUUCACUTT against SLC22A11, the median seed-adjusted z-score is reported as 0 (inactive). In the case of CCAUGUUAGAAGCCCGGAATT against ZNF385D, the median seed-adjusted z-score is reported as -0.338 (inactive). For CACUGGAGACUUUCGCUUUTT against ZNF813, the median seed-adjusted z-score was 0.127 (inactive). For GGUACUUCGUGAUCCGCAUTT against NECAP2, the median seed-adjusted z-score was -0.539 (inactive). For CCAAAGGAGUCAGCACUGUTT against PLXNA1, the median seed-adjusted z-score was 0 (inactive). In the case of GGUGAGAUGUGGUCUAUAUTT against HES7, the median seed-adjusted z-score is reported as -0.286 (inactive). In the case of AGAUCAACCCAGAUAACUATT against INCENP, the median seed-adjusted z-score is reported as -0.339 (inactive). For GGGCGAUUCCUGUCUAAGATT against PUM1, the median seed-adjusted z-score was 0.109 (inactive). For CACCAUCUCCGGGAACAGATT against FUT1, the median seed-adjusted z-score was 0.000845 (inactive). With GAAUCGGCGAUGUACUAGATT against NT5C3 the median seed-adjusted z-score was -0.456 (inactive). With GAACGAGUGAGAGAAUAUATT against TTC9C the median seed-adjusted z-score was -0.571 (inactive). For GGAGUACCGGCUAACAAUATT against MORC4, the median seed-adjusted z-score was 0.13 (inactive). With ACACCAGGGUUGUCUACAATT against LCAT the median seed-adjusted z-score was 0.526 (inactive). For GGUAAAGUUUUACAGCAUUTT against MTCH2, the median seed-adjusted z-score was -0.168 (inactive). With CGAGAGUAAUUUGAAGAAUTT against SIGMAR1 the median seed-adjusted z-score was -1.4 (active). In the case of GCCCAUCACCUCUUCAUGATT against RAMP1, the median seed-adjusted z-score is reported as -0.031 (inactive). In the case of GAGCUACAUUACUAAGUCATT against ZNF223, the median seed-adjusted z-score is reported as 0.367 (inactive). With GGAUCGACCCAACCUAUGUTT against XYLT2 the median seed-adjusted z-score was 0.148 (inactive). With GCCUAUAACAUGCAAACUUTT against HOXC5 the median seed-adjusted z-score was 0.507 (inactive). With GCUUCAGAGUCAACGGACATT against MICB the median seed-adjusted z-score was 0.162 (inactive). With GUAGAUAUGUGGAAACGGATT against FAM48A the median seed-adjusted z-score was -0.506 (inactive). In the case of CUAAGACCAGUAUAGUAAATT against ARF6, the median seed-adjusted z-score is reported as -0.805 (inactive). With GCCUCAAUCUCUACUCGAATT against PCDHGA2 the median seed-adjusted z-score was -0.8 (inactive). For CGAAGACACGUAGCCCUAATT against PUS3, the median seed-adjusted z-score was 0.584 (inactive). In the case of GGAUGUGGUAGUACAGAAATT against PSMD2, the median seed-adjusted z-score is reported as -1.44 (active). For GAGUGGGCGUGGAUAGAAATT against PSMC2, the median seed-adjusted z-score was -1.96 (active). In the case of GAACUUUAUUGCAAAGUUUTT against CSRP3, the median seed-adjusted z-score is reported as 0.15 (inactive). For CCUUCCCUCUACACCAUCATT against COPZ2, the median seed-adjusted z-score was -1.23 (active). In the case of GCCUUAUGAUGGAAGAGAUTT against EYA2, the median seed-adjusted z-score is reported as 0.111 (inactive). In the case of CAAUAGUAAAGGGAUAUAATT against MED27, the median seed-adjusted z-score is reported as -1.62 (active). For GCUUCUCAUGGGAUCAAAATT against PGCP, the median seed-adjusted z-score was 0.145 (inactive). In the case of GGAAGUAUCAGAUCUUGAATT against CYFIP2, the median seed-adjusted z-score is reported as -0.322 (inactive). For CUAUCACCUGGACUGUAUATT against RNF11, the median seed-adjusted z-score was -0.365 (inactive). In the case of GUAUUUCGAGUAAGUCUAATT against TTPA, the median seed-adjusted z-score is reported as -0.208 (inactive). With CGAUGGGUAUGAGCCUGGATT against ATHL1 the median seed-adjusted z-score was 0 (inactive). In the case of CCAUUGUAGUCUCUCCUCUTT against RECQL5, the median seed-adjusted z-score is reported as 0 (inactive). For GCAGAGAUUUCCAAGAAAATT against GPR32, the median seed-adjusted z-score was -1.2 (active). With GGGAAUAUCUCUUCCGACATT against ACTL7A the median seed-adjusted z-score was 1.1 (active). For ACCGUAUUCCUAUAUCUCATT against FOXA3, the median seed-adjusted z-score was 0.128 (inactive). For CAAGGUAUUAUGCAACGUATT against FLG, the median seed-adjusted z-score was 0.221 (inactive). For CUUUUGACGUGAACGAUGATT against ORM1, the median seed-adjusted z-score was 0.206 (inactive). For UAAUCAAUCUGGAAUGUUUTT against BMP8B, the median seed-adjusted z-score was 0 (inactive). With AGGUUUGGCUCAACUCUGATT against P2RX2 the median seed-adjusted z-score was 0.0454 (inactive). With CGAGUUCUAUCUUGAGAAUTT against TEX13A the median seed-adjusted z-score was -1.22 (active). In the case of GAUCGAUUCAUACCAUAUATT against MCM8, the median seed-adjusted z-score is reported as 0.279 (inactive). With GAUUUAUGCUAGCUCUAAATT against CFL2 the median seed-adjusted z-score was -0.148 (inactive). In the case of GCAGCUCCAGUAACCUCAATT against ZNF683, the median seed-adjusted z-score is reported as -0.452 (inactive). In the case of GGAUAGGAGUCAUCAGCCUTT against SSTR3, the median seed-adjusted z-score is reported as 0 (inactive). In the case of GUUGCAAACUUAUCGAGGATT against CCT2, the median seed-adjusted z-score is reported as -0.0508 (inactive). In the case of GAAAGAAGAAUAUACUGAUTT against RBBP6, the median seed-adjusted z-score is reported as -0.212 (inactive). In the case of GGUAAUGACUCCACAGGGATT against SNRPN, the median seed-adjusted z-score is reported as -0.571 (inactive). For GCCUAUAGAGGAUCAGUUATT against PCMTD1, the median seed-adjusted z-score was 0.0312 (inactive). For CCACUAGUGAAACAACCAATT against PCLO, the median seed-adjusted z-score was -0.734 (inactive). With UAAUAAUUCUCACUCCUAATT against FZD5 the median seed-adjusted z-score was -0.129 (inactive). For GCUAGACACCGGACCAAAATT against MMP28, the median seed-adjusted z-score was 0.862 (inactive). In the case of UGAAAAACAUUAACAAGCATT against RNASE7, the median seed-adjusted z-score is reported as 1.07 (active). With GAUCCUAUCGUAGACAUGATT against ZNF440 the median seed-adjusted z-score was 0.208 (inactive). With CGGAGAAGAUGUUCGCCGATT against SIL1 the median seed-adjusted z-score was 0.0292 (inactive). In the case of CGAGAGGUGUAUCAAUAUATT against LIN7A, the median seed-adjusted z-score is reported as -1.39 (active). With UAACCGAUUUGAUAUGAAUTT against ANKRA2 the median seed-adjusted z-score was 1.26 (active). With GGCUGUUGGUAACCUGAGATT against TF the median seed-adjusted z-score was 0.192 (inactive). In the case of CCUUUAACCAGUCUGCACATT against ZNF85, the median seed-adjusted z-score is reported as -1.01 (active). With GUCUAGAUGAUCACAAGUATT against PSMD1 the median seed-adjusted z-score was -1.61 (active). For GGAUGCAGAACGACGUGAATT against SLC25A10, the median seed-adjusted z-score was -0.571 (inactive). For AGAUGAGAACUCUAAGCAATT against CHRM2, the median seed-adjusted z-score was 0.053 (inactive). In the case of GCCUGAACCUCAUCCUUAUTT against ENPP1, the median seed-adjusted z-score is reported as -0.273 (inactive). For GCGAAAACAUGGAUGUUCUTT against HERC2, the median seed-adjusted z-score was 0.98 (inactive). For AUAAAUUCCUGAUUGCUAATT against CXCL6, the median seed-adjusted z-score was 0.802 (inactive). With CAGUGAGGCUGUUCUCGAATT against LIMCH1 the median seed-adjusted z-score was 0.125 (inactive). For GCACCUUCGUCCUCAACUUTT against PROC, the median seed-adjusted z-score was -0.228 (inactive). For CAGCAGACGUAAAAAUUCATT against MSX2, the median seed-adjusted z-score was -0.406 (inactive). For AGUCAGAGUUGAACAGGUATT against AREG, the median seed-adjusted z-score was 0.104 (inactive). For GCGUAUGGGAUUACAAGAATT against PAFAH1B1, the median seed-adjusted z-score was 0.391 (inactive). With GACUGUCUUUGAAAAGAGATT against HESX1 the median seed-adjusted z-score was 0.3 (inactive). For GGAACUAAACUUGAUCUUATT against RAC1, the median seed-adjusted z-score was -0.0348 (inactive). For GGAGGUACGUGGAAAAGCATT against ORC3L, the median seed-adjusted z-score was -0.254 (inactive).

Reference: PubChem BioAssay AID1347426 (Functional Genomics Laboratory (NCATS/FGL), 2020)
